# Compound activity from PubChem.
# PostGolgi ctrl: growth inhibition of yeast control strain, primary screen, counter-screen for post-Golgi transport modulator project. 98,000 compounds, 5% hits. efflux-deficient yeast background strain, growth absorbance A615, 16 h. inhibition, % at 10 µM
# CYP2C19 act: human CYP2C19 activators, primary screen, biochemical, luminescence; activation factor at 5 µM; Cytochrome P450 2C19 (Homo sapiens), P33261; 96,000 tested, under 10 active; recombinant CYP2C19, luciferin-H EGE luminescence; stronger effect = higher value; 0 = fully inhibited enzyme, 1 = untreated enzyme; AID 1025, 2008;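 active = activation factor of at least 2 at 5 µM in the primary screen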;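 note: 0 = wells with 2.5 mM tranylcypromine and 1 = vehicle-only wells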
# Target sequence (P33261 whole entry, looked up): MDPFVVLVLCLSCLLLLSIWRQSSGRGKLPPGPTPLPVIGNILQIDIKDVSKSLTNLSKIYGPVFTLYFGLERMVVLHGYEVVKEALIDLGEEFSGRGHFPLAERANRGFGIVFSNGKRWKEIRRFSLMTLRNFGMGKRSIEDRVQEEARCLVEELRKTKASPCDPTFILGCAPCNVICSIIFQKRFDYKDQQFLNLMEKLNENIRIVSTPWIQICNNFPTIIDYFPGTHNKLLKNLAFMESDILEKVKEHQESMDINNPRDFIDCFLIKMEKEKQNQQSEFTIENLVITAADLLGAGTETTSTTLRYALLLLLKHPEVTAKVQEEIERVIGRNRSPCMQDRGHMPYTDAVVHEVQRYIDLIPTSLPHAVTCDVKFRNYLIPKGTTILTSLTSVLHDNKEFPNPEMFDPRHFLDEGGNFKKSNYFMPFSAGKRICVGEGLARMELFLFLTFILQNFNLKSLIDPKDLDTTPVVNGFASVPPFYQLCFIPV
# PostGolgi yeast: phenotypic screen on post-Golgi transport, primary screen | 98,000 compounds, 0.9% hits | AID 739, 2007 | post-Golgi transport phenotypic cell assay | inhibition, % at 10 µM;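 note: yeast cells grown in 1536-well plates; yeast grown about 18 h at 30C before absorbance read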
# CYP2C19 inh: blockers of cytochrome P450 2C19 activity – biochemical, luminescence, ADME assay, primary screen. 96,000 compounds, 21% hits. inhibition, % at 5 µM. AID 778, 2007. CYP2C19 Supersomes, luciferin-H EGE luminescence, 30 min;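 active = CYP2C19 inhibition above a set limit at 5 µM in the primary screen, cut at about 50% in these data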;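 note: plate controls were negative control wells for no effect and 2.5 mM tranylcypromine positive control for full effect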
# CYP2C9 act: human CYP2C9 activators, primary screen, biochemical, luminescence; Cytochrome P450 2C9 (Homo sapiens), P11712; recombinant CYP2C9, luciferin-H conversion; stronger effect = higher value; factor 1 = untreated enzyme, 0 = blocked; activation factor at 5 µM; 96,000 compounds, 1.4% hits;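 active = activation factor of 2 or more for CYP2C9 at a 5 µM dose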;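 note: 0 = sulfaphenazole-blocked wells and 1 = vehicle-only wells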
# CYP2C9 inhib: blockers of cytochrome P450 2C9 activity – biochemical, luminescence, ADME assay, primary screen; inhibition, % at 5 µM; AID 777, 2007; CYP2C9 Supersomes, luciferin-H conversion; 96,000 compounds, 20% hits;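 active = blocking of liver enzyme CYP2C9 beyond about 50% at 5 µM, limit read from the data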
# * = called active by the depositor; . = no result shown. The list is not random: actives were taken first. Their share in the collection is about 32%. Cut-off read from the data, not from the text of the source, unless noted: active = inhibition above about 30%; inactive = the rest.
SMILES,PostGolgi ctrl,CYP2C19 act,PostGolgi yeast,CYP2C19 inh,CYP2C9 act,CYP2C9 inhib
CCN(CC)S(=O)(=O)c1ccc(NS(=O)(=O)c2ccc(C)c(C)c2)cc1,2.4,0,-0.6,97.6*,0,99.4*
CCc1cc(C(=O)Nc2ccccc2)cs1,9.7,0.2,7.0,76.3*,0.5,48.1
COc1ccc(OC)c(S(=O)(=O)NCCC2=CCCCC2)c1,4.0,0,17.8,100.3*,0.1,89.3*
CCOc1ccc(CCNC(=O)c2cc3sccc3n2C)cc1OCC,-1.5,0.1,16.3,93.7*,0.3,66.7*
c1ccc(Nc2nc3ccccc3[nH]2)nc1,18.5,0.9,6.1,9.8,0.9,7.6
CCc1c(C)nc2ncnn2c1N1CCC(C(=O)Nc2cccc(C(C)=O)c2)CC1,-8.7,0.5,13.7,54.4*,0.2,76.5*
Cc1ccccc1CS(=O)(=O)c1nnc([C@H](CC(C)C)NC(=O)OC(C)(C)C)o1,44.7*,0.7,41.1*,29.1,0.2,75.8*
O=C(C1CC1)N1CCC(C(O)(c2ccccc2)c2ccccc2)CC1,0.5,0.1,1.1,89.5*,0.4,60.9*
COc1ccc(C2C(C(=O)Nc3cccnc3)=C(C)Nc3nc(-c4cccs4)nn32)cc1OC (centres undefined),3.2,0.9,-0.4,10.1,0.5,48.3
Cc1ccc(C(C(=O)NCc2ccc(F)cc2)N(C(=O)c2csnn2)C2CC2)o1 (centres undefined),4.2,0.6,-1.3,38.6,0.6,38.5
Cc1cc(N2CCN(c3ccccc3)CC2)nc(NCc2ccccc2)n1,47.4*,0.9,0.8,11.9,0.9,13.5
CCN(CC)c1nc(-c2ccc(Cl)cc2)cc(C(F)(F)F)c1C#N,6.7,1,3.1,-4.6,0.9,13.5
CCc1ccc(C(C)NC(=O)/C(C#N)=C\c2cn[nH]c2-c2ccccc2)cc1 (centres undefined),10.3,0.9,2.6,12.8,1,-0.1
CN(CC(=O)NCCN1CCN(c2ccccc2)CC1)S(=O)(=O)c1ccc2c(c1)CCC(=O)N2,3.2,1,-2.0,3.1,0.9,9.8
O=C(COc1ccc(S(=O)(=O)NC2CCCCC2)cc1Cl)N1CCN(c2ccccc2)CC1,18.6,0.3,4.6,67.8*,0,100.1*
CCCN(CCC)C(=O)CC(c1ccccc1)c1cc(C)ccc1O (centres undefined),13.9,0.7,-5.9,25.3,0.5,52.8*
C=CCNC(=O)CC(C)C(CCCCC)C(=O)O (centres undefined),-2.1,1,-2.9,2.9,0.8,15.2
COc1ccc(CN2CC(C(=O)NCCCN3CCOCC3)CC2=O)cc1 (centres undefined),34.5*,1,-4.8,4.4,1,-3.0
Cc1ccc(-c2csc(N(CCCN3CCOCC3)C(=O)c3ccco3)n2)cc1,12.4,0.1,-7.4,87.3*,0.1,91.9*
CCOC(=O)c1ccc(COc2nc3ccccc3nc2-c2ccccc2NC(C)=O)o1,3.9,0.7,-11.8,26.4,0.7,29.0
N/C(=N\OC(=O)Nc1ccc(Cl)cc1)c1ncc(C(F)(F)F)cc1Cl,-2.4,0.8,12.2,21.6,0.8,16.2
CCOC(=O)c1ccc(NC(=O)C2=C(C)Nc3nc(CCCO)nn3C2c2ccc(OC)cc2)cc1 (centres undefined),8.6,.,1.9,.,.,.
COc1cc(CC(=O)NCc2ccc3c(c2)OCO3)cc(OC)c1OC,-2.6,0.3,-2.6,74.3*,1.1,-11.3
Cc1ccc(Nc2cnn(C34CC5CC(CC(CC(=O)O)(C5)C3)C4)c(=O)c2Cl)cc1,-1.5,1.1,4.3,-12.7,1,-1.6
CCN(CC)CCNC(=O)c1c(C)oc2cc(Br)c(OC)cc12,9.3,0.9,8.2,11.9,0.7,27.6
SMILES,PostGolgi ctrl,CYP2C19 act,PostGolgi yeast,CYP2C19 inh,CYP2C9 act,CYP2C9 inhib
CCn1c(COc2ccc(=O)n(-c3ccccc3)n2)nnc1SCc1ccccc1C,-8.1,0.8,3.0,15.1,0.4,60.7*
Cc1ccc(NC(=O)c2sc(Cl)nc2-c2ccccc2)cc1C,6.4,0.8,-16.4,15.5,0.8,15.8
C/C=C/CSc1nc2c(c(=O)[nH]c(=O)n2C)n1Cc1ccc(C)cc1,19.7,1.1,-3.6,-14.1,1,-2.7
COc1cccc(Nc2nc(-c3cccc(N4C(=O)c5ccccc5C4=O)c3)cs2)c1,-2.2,0.7,-10.2,26.5,0.4,62.5*
C#CCSc1nnc(-c2ccccc2)c(=O)[nH]1,.,0.9,.,6.5,0.4,55.6*
NC(=O)c1cc(-c2ccccc2)nc(Oc2ccccc2)n1,12.9,0.8,10.9,23.2,0.8,20.4
COC(=O)c1cc(NCc2ccccc2F)ccc1N1CCOCC1,7.5,0.1,20.1,86.9*,0.5,54.9*
COc1ccc(C(O)c2nc3ccccc3s2)cc1 (centres undefined),15.4,0.4,-1.9,61.8*,0.6,39.2
Cc1ccc(C)n1-n1c(C)nc2sc3c(c2c1=O)CCCCC3,50.4*,0.9,-1.6,10.8,0.9,8.4
Cc1ccc(S(=O)(=O)NC2OC(=O)C(Cl)=C2Cl)cc1 (centres undefined),0.8,1.2,-8.6,-18.6,1.1,-5.7
O=C(Nc1ccc2nc(-c3ccc(Br)o3)[nH]c2c1)c1ccco1,-7.6,0.8,-0.3,24.8,0.6,40.2
CCOc1ccccc1OCCCC(=O)NC1=NCCS1,7.7,0.6,4.1,37.3,1.7,-68.8
O=C(O)c1ccc(CS(=O)(=O)c2cccc(C(F)(F)F)c2)o1,-1.8,.,-1.3,.,.,.
O=C(Nc1ccc(Cl)cc1)c1cc2nc(-c3ccco3)cc(C(F)(F)F)n2n1,2.8,0.8,4.3,16.7,0.3,70.9*
Cc1cccc(NC(c2ccc(O)cc2)c2ccc3ccc(C)nc3c2O)n1 (centres undefined),0.6,0.6,0.2,42.1,2*,-99.3
Cc1cc(C)n(-c2ccc(C(=O)N3CCc4ccccc43)cc2)n1,15.4,0.6,1.2,40.8,2*,-102.6
CCOCCSc1nc2c(c(=O)[nH]c(=O)n2C)n1CCCc1ccccc1,12.4,0.8,16.5,20.8,0.8,24.4
CCCCNC(=O)c1ccccc1NC(=O)CCSc1ccccc1,17.5,0.1,-3.1,93.3*,0.2,81.0*
CN1CCN(S(=O)(=O)c2ccc3ccccc3c2)CC1,14.6,0.9,6.8,7.5,2.5*,-145.6
O=C1c2ccccc2NC(c2cccc(Cl)c2)N1N=C1CCCCCC1 (centres undefined),21.6,0.7,-2.4,29.0,0.9,7.4
COc1ccccc1OCC(=O)NNC(=O)c1cnccn1,-2.2,0.9,-0.2,7.6,1,3.0
COC(=O)c1sc(N)nc1C(C)(C)C,2.2,0.6,17.4,36.6,0.9,9.4
COc1ccccc1N1CCc2c(C)nc3c(OC)cccc3c21,-9.6,1,2.4,3.0,1,4.9
COc1ccc(-c2onc(C)c2-c2ccc(C(=O)OC(C)C)o2)c(O)c1,37.4*,0,-0.5,98.4*,0,98.2*
CCOC(=O)c1nc(-c2ccccc2)oc1N(C)C,27.3,1.1,14.2,-9.8,1.2,-23.0
Cc1nc2cc(-c3ccc(Cl)cc3)nn2c(C)c1CCC(=O)NCc1ccco1,32.0*,0.2,14.4,79.1*,0.8,19.7
COc1ccccc1N1CCN(C(=O)COc2ccc(C)cc2Br)CC1,34.8*,0.5,-0.6,49.8,0.9,9.0
